# Results: PubChem BioAssay
# Calls of active or inactive are those of the source.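 The calls were made as follows, unless noted: active = NADPH fluorescence slope more negative than the mean of all samples by about 3 SD, 99.7% confidence; inactive = the rest.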
# Assays:
# [1] = inhibitors of TNFa-induced NFkB p65 translocation, primary screen, imaging, HUVEC, MLSMR starter and 10KST1 sets (AID 438;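 active = inhibition above 20% together with a positive visual image hit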;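 also: compound added about 3h40 before a 20 min TNFalpha stimulation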;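 as to inhibition: signal is the nuclear over cytoplasmic p65 intensity ratio per well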); conditions: HUVEC TNFa-induced p65 nuclear translocation; cell count: measured here: nuclei count (cytotoxicity indicator), at 2.08 µM; inhibition: at 2 µM, stronger effect = higher value, 0% TNFa-plus-vehicle, 100% no-TNFa wells
# [2] = inhibitors of E-selectin induction by TNFa, primary screen, imaging, HUVEC, immunofluorescence, MLSMR starter and 10KST1 sets (AID 487;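 active = visually confirmed hit in the image check and inhibition above 20%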;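 as to inhibition: signal is fraction of cell area covered by stained E-selectin grains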;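 as to nuclei count: 100% = median nuclei count of all wells on the same plate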); conditions: HUVEC TNFalpha-induced E-selectin immunofluorescence imaging, at 2 µM; inhibition: stronger effect = higher value; nuclei count: measured here: cell number, toxicity
# [3] = DUSP6 inhibitors restoring Erk phosphorylation by chemical complementation, primary imaging in DUSP6-transfected HeLa (AID 609;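 active = compounds giving at least 50% inhibition in the cell-based MKP-3 phosphatase rescue imaging test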;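 as to inhibition: phospho-Erk level distribution per well compared with pooled transfected vehicle control wells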); conditions: HeLa MKP-3 transfected, phospho-Erk imaging KS statistic, at 10 µM, cells stimulated with TPA for 15 min
# [4] = target: Dual specificity protein phosphatase 6 (Homo sapiens) (UniProt Q16828); assay: as above; conditions: HeLa MKP-3 transfected, phospho-Erk imaging KS statistic; at 10 µM; stronger effect = higher value; cells stimulated with TPA for 15 min
# Sequence of Dual specificity protein phosphatase 6 (Homo sapiens) (Q16828 whole entry, looked up): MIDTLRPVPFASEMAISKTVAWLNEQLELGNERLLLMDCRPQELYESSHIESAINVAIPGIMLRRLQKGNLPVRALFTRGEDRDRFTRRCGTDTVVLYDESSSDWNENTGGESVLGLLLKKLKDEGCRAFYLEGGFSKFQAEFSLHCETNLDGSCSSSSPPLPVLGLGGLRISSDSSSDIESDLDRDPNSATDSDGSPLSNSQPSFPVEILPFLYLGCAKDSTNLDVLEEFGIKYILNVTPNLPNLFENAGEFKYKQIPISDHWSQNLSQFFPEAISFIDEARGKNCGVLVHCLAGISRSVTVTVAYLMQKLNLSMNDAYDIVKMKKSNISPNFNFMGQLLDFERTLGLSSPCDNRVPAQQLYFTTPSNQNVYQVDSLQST
# [5] = target: Voltage-gated potassium channel subunit beta-2 (Rattus norvegicus) (UniProt P62483); assay: KvBeta enzyme negative modulators, primary screen, biochemical, NADPH fluorescence (AID 622;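 active = fluorescence slope higher than the sample average by over 3 SD, cut at about -0.22 in these data, passing the limit was not always enough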;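 also: slope of raw intensity against log time taken from 70 to 1610 s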); conditions: recombinant KvBeta, 4-cyanobenzaldehyde reduction, at 10 µM, stronger effect = higher value
# Sequence of Voltage-gated potassium channel subunit beta-2 (Rattus norvegicus) (P62483 whole entry, looked up): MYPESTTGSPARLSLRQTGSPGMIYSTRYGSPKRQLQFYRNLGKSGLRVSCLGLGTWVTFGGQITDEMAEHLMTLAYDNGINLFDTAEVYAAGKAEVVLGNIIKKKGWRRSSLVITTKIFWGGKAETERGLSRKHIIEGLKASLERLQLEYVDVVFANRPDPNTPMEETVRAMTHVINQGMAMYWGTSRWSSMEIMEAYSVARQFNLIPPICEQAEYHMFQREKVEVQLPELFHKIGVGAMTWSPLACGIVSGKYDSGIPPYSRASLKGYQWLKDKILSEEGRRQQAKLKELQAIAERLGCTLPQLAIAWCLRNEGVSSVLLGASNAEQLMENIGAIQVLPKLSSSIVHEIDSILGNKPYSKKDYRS
# [6] = target: Voltage-gated potassium channel subunit beta-2 (Rattus norvegicus) (UniProt P62483); assay: KvBeta positive modulators, primary screen, biochemical, NADPH fluorescence (AID 623); conditions: Recombinant KvBeta, NADPH fluorescence decrease slope, 10 min; at 10 µM; stronger effect = lower value;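 also: fluorescence intensity change per second fitted from 20 to 320 s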
# [7] = target: Alpha-2C adrenergic receptor (Homo sapiens) (UniProt P18825); assay: modulators of alpha2C/GIRK thallium flux, primary screen, cell-based, HEK293 alpha2C/GIRK1/2 (AID 624;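 active = fluorescence slope after compound addition differing from the mean of all screened samples at 99.7% confidence, in either direction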;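 also: slope of fluorescence ratio to pre-addition baseline per second over 15 to 24 s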); conditions: thallium flux BTC fluorescence, at 10 µM, actives lie on both sides
# Sequence of Alpha-2C adrenergic receptor (Homo sapiens) (P18825 whole entry, looked up): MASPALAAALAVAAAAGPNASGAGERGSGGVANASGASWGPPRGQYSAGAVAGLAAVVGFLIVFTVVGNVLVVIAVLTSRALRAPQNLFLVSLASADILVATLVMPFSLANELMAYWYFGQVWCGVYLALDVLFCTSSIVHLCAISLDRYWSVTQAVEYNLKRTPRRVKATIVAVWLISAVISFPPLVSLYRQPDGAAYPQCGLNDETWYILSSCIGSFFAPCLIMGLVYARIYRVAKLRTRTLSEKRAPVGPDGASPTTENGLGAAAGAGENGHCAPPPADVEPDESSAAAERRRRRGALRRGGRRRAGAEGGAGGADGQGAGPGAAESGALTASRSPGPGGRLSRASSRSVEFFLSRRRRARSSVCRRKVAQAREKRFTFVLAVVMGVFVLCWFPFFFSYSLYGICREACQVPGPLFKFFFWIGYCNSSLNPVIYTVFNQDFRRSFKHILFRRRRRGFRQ
# [8] = inhibitors of Chlamydomonas gravitaxis, primary screen, whole organism, Chlamydomonas reinhardtii, WT vs cilia-less mutant, absorbance, 96-well (AID 463189;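 active = inhibition at or above 50% relative to wild type and mutant plate controls; inactive = inhibition below 50%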;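 also: 0% = wild type cc124 cells in DMSO and 100% = ciliumless bld1 mutant cells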); conditions: OD600 absorbance, 2 days, at 10 µM, stronger effect = higher value
# [9] = measured here: cell density z-score
# [10] = measured here: nuclear c-Myc green intensity z-score
# [11] = measured here: nuclear pErk red intensity z-score, stronger effect = higher value
SMILES,cell count [1],inhibition [1],inhibition [2],nuclei count [2] [%],"z-score [3, 9]","z-score [3, 10]","z-score [3, 11]",inhibition [4],fluorescence slope [5],NADPH fluorescence slope [6],slope [7],inhibition [8]
O=c1[nH]c(-c2ccccn2)nc2ccccc12,336,-9% (inactive),-102% (inactive),126,0.0403,0.157,-1.25,1.48% (inactive),-0.555 (inactive),-4.4e-05 (inactive),0.00479 (inactive),34.7% (inactive)
CCOc1ccc(C2C(C(=O)c3ccc(C)o3)=C(O)C(=O)N2CCN2CCOCC2)cc1OC (centres undefined),248,-6% (inactive),-49.4% (inactive),93.8,0.462,0.354,0.737,-12.3% (inactive),-0.458 (inactive),-2.1e-05 (inactive),0.00423 (inactive),-15.3% (inactive)
N#C/C(=C\N1CCN(Cc2ccc3c(c2)OCO3)CC1)c1nc2ccccc2s1,359,-3.7% (inactive),-122% (inactive),170,-0.883,0.284,0.578,-14% (inactive),-0.428 (inactive),-0.000152 (inactive),0.00144 (inactive),100% (active)
Cc1ccc2cc(CN(C(=O)c3ccco3)c3ccccc3)c(=O)[nH]c2c1,312,-4.2% (inactive),-134% (inactive),163,1.52,-0.685,-0.563,19.3% (inactive),-0.412 (inactive),-4.7e-05 (inactive),0.0072 (inactive),33.7% (inactive)
COc1ccccc1-c1cc(-c2cc(Cl)ccc2O)n[nH]1,259,-13% (inactive),-9.5% (inactive),129,1.7,-0.531,-0.306,7.01% (inactive),-0.453 (inactive),-1.7e-05 (inactive),0.0086 (inactive),-19.8% (inactive)
Oc1ccc(Br)cc1-c1cc(-c2ccccc2F)[nH]n1,293,13% (inactive),-88.6% (inactive),116,-1.09,2.76,-1.37,-5.26% (inactive),-0.479 (inactive),-9.7e-05 (inactive),0.00987 (inactive),-2.23% (inactive)
N#Cc1nc(-c2ccccc2Cl)oc1N1CCCCC1,419,6.4% (inactive),-134% (inactive),150,1.98,-2.24,-0.968,20.2% (inactive),-0.535 (inactive),-6.6e-05 (inactive),0.00507 (inactive),35.9% (inactive)
